# Screening data: PubChem BioAssay, National Center for Advancing Translational Sciences (NCATS)
# ALDH1A1 inh: qHTS Assay for Inhibitors of Aldehyde Dehydrogenase 1 (ALDH1A1) | Potency, µM (top dose mostly 75.3 µM), for the others: at the highest dose activity, negative = inhibition, actives largely listed as inhibitors | actives 7.3% (n = 220,000) | AID 1030, 2008 | Purified ALDH1A1, NADH fluorescence, propionaldehyde substrate; active means well fitted inhibition curve with a large enough effect, not every such curve was filed as active; inconclusive means small, poorly fitted or top-dose-only effect, or another doubt; inactive means no such curve, though single readings can be large or run the other way;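 further: plate controls were no enzyme wells and a reference inhibitor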
# Target sequence (P00352 whole entry, looked up): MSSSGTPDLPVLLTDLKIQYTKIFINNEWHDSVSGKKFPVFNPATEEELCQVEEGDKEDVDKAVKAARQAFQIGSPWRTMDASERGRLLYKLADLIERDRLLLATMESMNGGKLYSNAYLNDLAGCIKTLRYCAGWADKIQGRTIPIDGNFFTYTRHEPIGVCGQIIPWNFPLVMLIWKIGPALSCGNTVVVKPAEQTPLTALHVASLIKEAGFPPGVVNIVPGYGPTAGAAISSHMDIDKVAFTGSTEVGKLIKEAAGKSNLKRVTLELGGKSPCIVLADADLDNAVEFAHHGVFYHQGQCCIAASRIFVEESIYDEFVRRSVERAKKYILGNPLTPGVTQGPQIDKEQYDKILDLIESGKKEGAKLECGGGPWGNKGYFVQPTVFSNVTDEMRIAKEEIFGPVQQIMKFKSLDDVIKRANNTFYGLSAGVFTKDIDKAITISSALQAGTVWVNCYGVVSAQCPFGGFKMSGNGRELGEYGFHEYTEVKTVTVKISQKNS
# Sfp PPTase inh: qHTS Assay for Inhibitors of Bacillus subtilis Sfp phosphopantetheinyl transferase (PPTase). 4'-phosphopantetheinyl transferase ffp (Bacillus subtilis), Q9F4F7. Biochemical Sfp PPTase activity, qHTS. Potency, µM, for inactives: largest response in the series, negative = inhibition, usual class: inhibitors. actives 3.5% (n = 310,000). AID 1490, 2009;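 further: the enzyme is Sfp with the accession as filed and its product quenches rhodamine fluorescence; 0% = enzyme reaction without inhibitor and -100% = no enzyme wells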
#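 Fluorescence-quenching assay with 15 nM Sfp, 5 uM rhodamine-CoA and 12.5 uM BHQ-2-labelled ybbR peptide in pH 7.6 Hepes/MgCl2 buffer. Enzyme was pre-incubated with compound for 15 min at room temperature. Rate was taken from the 30-min fluorescence change (525/598 nm).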
# RORg inh: qHTS for inhibitors of ROR gamma transcriptional activity; Drosophila S2 Gal4-RORgamma UAS-luciferase reporter, 20 h; Potency, µM (highest dose often 53.6 µM), inactives show at the top dose activity change, negative = inhibition, usual class: inhibitors; actives 5.4% (n = 310,000); AID 2551, 2010; further: nearly all actives have a fitted effect of over 60% in size
#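 Schneider cells (Drosophila), stable Gal4 DBD–ROR gamma + UAS-luc; 1 hr cmpd preincubation; Cu2+ induction 700 uM final; 20 hr ambient; luminescence.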
# PLK1 PBD inh: qHTS for Inhibitors of PLK1-PDB (polo-like kinase 1 - polo-box domain): Primary Screen; Serine/threonine-protein kinase PLK1 (Homo sapiens), P53350; Plk1 PBD binding of FITC phosphopeptide, fluorescence polarization; Potency, µM, for inactives: max response, negative = inhibition, hits mostly inhibitors; actives 2.8% (n = 360,000); AID 720504, 2013; further: series mostly up to about 57 µM; nearly all actives have a fitted effect of over 65% in size
# VP16 counter: VP16 counterscreen qHTS for inhibitors of ROR gamma transcriptional activity | Drosophila S2 Gal4-VP16 UAS-luciferase, luminescence, 20 h | actives 3.5% (n = 310,000) | Potency, µM (titrated, usually from 53.6 µM), without a hit: at the top dose activity, negative = inhibition, hits mostly inhibitors;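 further: Gal4-VP16 expression switched on by copper sulfate through the metallothionein promoter; nearly all actives have a fitted effect of over 50% in size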
# * marks the source's active call; other numbers are inactive results; ? = inconclusive; . = not tested or not shown; [ ] = dose if it differs, or a comment. The list is not random: actives were taken first. Their share in the collection is about 12%. Unless noted, the call rests on the fitted dose curve; in most records, active means well fitted curve in the direction sought with a large enough effect; inconclusive means small, poorly fitted or top-dose-only effect, or another doubt; inactive means no such curve, though single readings can be large; an effect the other way counts as inactive or inconclusive. Unless noted, on the % scale 0 is the no-effect control and ±100 the full control effect; potency means the concentration at half of the fitted maximal effect.
SMILES,ALDH1A1 inh,Sfp PPTase inh,RORg inh,PLK1 PBD inh,VP16 counter
COc1cccc(CN(C)CCCn2cnc(C(=O)Nc3ccc(C)c(C)c3)n2)c1,.,.,.,-3%,.
CC(Cl)C(=O)NC(=O)NC12CC3CC(CC(C3)C1)C2 (centres undefined),2%,12%,29%,-7%,17%
O=C(N=C1c2ccccc2CN1c1ccc(F)c(F)c1)c1cccnc1,14µM*,-9%,32%,-8%,-18%
CCN1C(=O)[C@H]2[C@@H]3[C@H](O)[C@H](O)CC(=O)[C@H]3CC[C@H]2C1=O,3%[13.5 µM],24%,7%[10 µM],.,1%[10 µM]
COc1cccc(-c2cnc(C(O)c3ccc(Cl)cc3C)[nH]2)c1 (centres undefined),.,.,.,7%,.
Cc1onc(-c2ccccc2)c1-c1nnc(-c2ccccc2C(F)(F)F)o1,-8%,-14%,29%,-18%,2%
CCS(=O)(=O)Nc1ccc(-c2cc(-c3ccccc3)c3cc(C)ccc3n2)cc1,?,-16%,?,0%,-4%
O=C(CN1C(=O)NC(c2ccccc2)(c2ccccc2)C1=O)N1CCN(c2ccc(F)cc2)CC1,.,.,.,2%,.
CCN(CC)S(=O)(=O)c1cc([N+](=O)[O-])ccc1NNC(=O)Nc1ccc(F)cc1,?,45µM*,61%,-7%,10%
C[C@@](N)(C(=O)O)c1ccc(S(=O)(=O)O)cc1,-5%,?,6%,.,-12%
CC(=O)C1=CCC(c2ccc(Cl)cc2)N(S(=O)(=O)c2ccccc2C)C1 (centres undefined),.,.,.,-18%,.
O=C1c2ccccc2C(=O)N1C[C@]1(C(=O)O)NCCS1(=O)=O,-3%[13.5 µM],.,.,.,.
O=C(CCc1ccc(S(=O)(=O)NCc2ccccc2)cc1)N1CCN(Cc2ccc3c(c2)OCO3)CC1,?,1%,42%,-7%,?
CCOc1ccc(NC(=S)NS(=O)(=O)c2cc(Br)ccc2OCC)cc1,.,.,.,12µM*,.
C[C@H](NC(=O)c1nc[nH]c1C(=O)N[C@@H](Cc1ccccc1)C(=O)OC(C)(C)C)C(=O)OC(C)(C)C,.,21%,11µM*,0%,?
CCNC(=S)N1N=C2c3ccccc3CCC2C1c1ccc(F)cc1 (centres undefined),.,0%,8.9µM*,-4%,?
Cc1cc(C)n(CC(=O)N/N=C/c2cc([N+](=O)[O-])ccc2O)n1,-7%,13%,2.8µM*,-9%,2.8µM*
CCC1Sc2ccc(S(=O)(=O)CCC(=O)Nc3cccc(Br)c3)cc2NC1=O (centres undefined),.,11%,3%,12µM*,0%
O=C1C(NS(=O)(=O)c2cccs2)=C(N2CCN(c3cccc(Cl)c3)CC2)C(=O)c2ccccc21,3.2µM*,-6%,29%,-11%,-1%
O=C(CC1C(=O)NCCN1C(=O)Nc1ccccc1)Nc1cc(Cl)cc(Cl)c1 (centres undefined),.,10%,2%,-4%,5%
O=C(NC(=S)Nc1ccc2c(c1)OCCO2)c1cccc2ccccc12,13µM*,-6%,10µM*,-3%,?
Cc1ccc(-c2csc(NS(=O)(=O)c3cccc(F)c3)n2)o1,.,.,.,24µM*,.
COc1ccccc1CN(C(=O)CNC(=O)c1ccco1)C(C(=O)NCC1CCCO1)c1ccc(OC)c(OC)c1 (centres undefined),.,3%,-17%,3%,5%
CCc1nc2ccc(C(=O)N3CCN(c4cccc(OC)c4)CC3)cc2nc1CC,.,1%,-1%,-4%,5%
O=C(CSc1ccc(-c2ccco2)nn1)NCc1ccc(Cl)cc1,7.1µM*,-29%,19%,-14%,-7%
O=C(O)c1ccc(-c2cccc(Cl)c2)o1,.,.,.,-10%,.
CC(C)(C)c1nnc(N/N=C/c2ccccc2)n(N)c1=O,7%,79µM*,4µM*,1%,5.6µM*
